Data on 40 molecules can be found in PubChem BioAssay (NCATS).

SMILES strings stand for the structures. Inconclusive results are not listed. Values without a mark were called inactive. Calls of active or inactive are those of the source. Calls follow the shape of the dose curve; as a rule, active = well fitted inhibition curve with a large enough effect; inconclusive = small, poorly fitted or top-dose-only effect, or effect the other way; inactive = flat fitted curve, though single readings scatter.
% is scaled to controls: 0 for no effect and ±100 for the full control effect; potency is read from the fitted curve at half-maximal effect.

Chain of D(1A) dopamine receptor (Homo sapiens) (P21728 whole entry, looked up): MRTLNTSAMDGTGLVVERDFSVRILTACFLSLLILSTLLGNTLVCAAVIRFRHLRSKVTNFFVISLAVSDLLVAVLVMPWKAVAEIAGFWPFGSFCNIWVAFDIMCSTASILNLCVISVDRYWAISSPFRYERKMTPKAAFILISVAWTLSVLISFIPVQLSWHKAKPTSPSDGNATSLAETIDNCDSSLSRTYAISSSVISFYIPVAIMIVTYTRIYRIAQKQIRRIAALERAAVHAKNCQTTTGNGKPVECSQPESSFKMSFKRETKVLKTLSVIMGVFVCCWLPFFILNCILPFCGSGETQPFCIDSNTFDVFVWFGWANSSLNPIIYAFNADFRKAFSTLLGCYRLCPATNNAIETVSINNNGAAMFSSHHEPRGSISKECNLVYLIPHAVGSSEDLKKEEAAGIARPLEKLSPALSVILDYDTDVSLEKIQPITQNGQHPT

The target in this assay is D(1A) dopamine receptor (Homo sapiens) (UniProt P21728). As to the kind of experiment: HTS Assay for Allosteric Agonists of the Human D1 Dopamine Receptor: Primary Screen for Antagonists (AID 488983). Also: nearly all actives have a fitted effect of over 65% in size. The note with it: D1 receptor cell assay, antagonist mode, qHTS titration; series mostly up to 41.8 µM; activity change, negative = inhibition: at the top concentration. An excerpt:
Dopamine receptors (DARs) are involved in the etiology and/or therapy of a number of neuropsychiatric and endocrine disorders. For instance, all receptor-based antiparkinsonian drugs work via stimulating the […] DAR subtype whereas all FDA-approved antipsychotic agents are antagonists of this receptor. […] There are three different types of allosteric modulators that we are seeking, two of which will stimulate or augment receptor signaling, allosteric agonists and potentiators, while the third, allosteric antagonists, will attenuate receptor signaling. The present primary screening assay measures compound agonism by tracking calcium flux in a […], inducible Hek293 Trex D1 cell line.
Freshly passaged cells are plated in 1536 well black, clear bottom plates at a density of 4000 cells/well in 3 ul of complete media containing 1x tetracycline inducer. After an overnight incubation at 30 C in 5% CO2, cells are loaded with 2 ul of the no wash Calcium Assay Kit (ABD Bioquest) and incubated at room temperature for 30 to 90 minutes. A 10 cycle (1 second/cycle) baseline measurement is taken and then the FDSS online 1536 pintool delivers 23 nl of compound library (as well as dopamine controls) to the plate. The plate is measured for kinetically at 1 cycle/sec for 180 seconds and is considered to be the agonist portion of the assay (eg, compounds which activate a positive calcium response during this portion are flagged as potential agonists). Following the 180 second read, 1 ul of an EC80 of dopamine is delivered by an onboard pipette head. Measurements are taken kinetically for an additional 180 seconds.
For orientation: In qHTS, concentration-response curves come from the screen itself.
Turning to `CCCC(C(=O)OCCN(CC)CC)(c1ccccc1)c1ccccc1`, the “activity change, negative = inhibition” value was 14.7%.
Turning to `c1cnc(N2CCN(Cc3ccc4c(c3)OCO4)CC2)nc1`, the “activity change, negative = inhibition” value was -13.5%.
Consider `COC(=O)C1=C(C)NC(C)=C(C(=O)OC(C)(C)CN(C)CCC(c2ccccc2)c2ccccc2)C1c1cccc([N+](=O)[O-])c1` (stereo not given), for which the “activity change, negative = inhibition” value is 10.9%.
The same measure, in the same setting: for `Nc1nc(N)c2nc(-c3ccccc3)c(N)nc2n1` the value was 21.3%; for `C[N+](C)(C)CCOC(N)=O`, -13.1%; for `CCOC(=O)c1cnc2c(cnn2CC)c1NN=C(C)C`, 4.51%.
On the same count and under the same terms, the value for `c1ccc2c(c1)CCCC2C1=NCCN1` (stereo not given) was 4.29%; that for `CCN(CC)CCNC(=O)c1cc(S(C)(=O)=O)ccc1OC` was -16.2%; that for `CCN(CC)CCNC(=O)c1ccc(NC(C)=O)cc1` was 10.2%.
Take `CN(C)C(=O)Oc1cccc([N+](C)(C)C)c1`: the “activity change, negative = inhibition” value is -0.365%.
On the same count and under the same terms, for `O=c1[nH]c(=O)n([C@H]2C[C@H](O)[C@@H](CO)O2)cc1Br` the value was 8.96%.
As for `Cc1nnc(SCC2=C(C(=O)O)N3C(=O)[C@@H](NC(=O)Cn4cnnn4)[C@H]3SC2)s1`, the “activity change, negative = inhibition” value was 8.2%.
Take `NC/C=C/C(=O)O`: the “activity change, negative = inhibition” value was 13.7%.
On the same count and under the same terms, the value for `C[C@@H](O)[C@H]1C(=O)N2C(C(=O)O)=C(SCCN=CN)C[C@H]12` was 3.36%; that for `CCCNC(C)C(=O)Nc1ccccc1C` (stereo not given) was 3.98%.
`COCCc1ccc(OCC(O)CNC(C)C)cc1` (stereo not given): the “activity change, negative = inhibition” value was 16.2%.
The same measure, in the same setting: the value for `CN(C)[C@@H]1C(=O)C(C(N)=O)=C(O)[C@@]2(O)C(=O)C3=C(O)c4c(O)ccc(Cl)c4[C@@H](O)[C@H]3C[C@@H]12` was 2.94%.
Same read-out and setting: for `O=C(O)CN(CCN(CC(=O)O)CC(=O)O)CCN(CC(=O)O)CC(=O)O` the value was 1.2%; for `CCCOc1ccccc1-c1nc2n[nH]nc2c(=O)[nH]1`, -0.86%.
On the same count and under the same terms, the value for `CC(C)COCC(CN(Cc1ccccc1)c1ccccc1)N1CCCC1` (stereo not given) was -0.975%; that for `C[n+]1cc2c3c(ccc2c2ccc4cc5c(cc4c21)OCO5)OCO3` was -26.2%.
Turning to `OCCN1CCN(CCCN2c3ccccc3C=Cc3ccccc32)CC1`, the Potency was 11.2 µM (active).
In the case of `CNC1(C)C2CCC(C2)C1(C)C` (stereo not given), the “activity change, negative = inhibition” value was 11.3%.
The same measure, in the same setting: for `C[C@H](CS)C(=O)N1CCC[C@H]1C(=O)O` the value was 4.58%.
In the case of `CC(C(=O)O)c1ccc(CC2CCCC2=O)cc1` (stereo not given), the “activity change, negative = inhibition” value is 4.01%.
As for `CCCCNc1ccc(C(=O)OCCN(C)C)cc1`, the “activity change, negative = inhibition” value was -6.56%.
The same measure, in the same setting: for `CN(C(=O)CCCOc1ccc2[nH]c(=O)ccc2c1)C1CCCCC1` the value was -7.04%; for `CCN(CC)CCOCCOC(=O)C1(c2ccccc2)CCCC1`, 1.86%.
In the case of `CC(=O)Oc1cc(C(C)C)c(OCCN(C)C)cc1C`, the “activity change, negative = inhibition” value is -2.64%.
Same read-out and setting: for `Cc1ccc(/C(=C\CN2CCCC2)c2ccccn2)cc1` the value was -9.11%; for `CC(=O)OC(C)C[N+](C)(C)C` (stereo not given), -12.2%.
`CC1=NS(=O)(=O)c2cc(Cl)ccc2N1`: the “activity change, negative = inhibition” value was 15%.
On the same count and under the same terms, the value for `NC(=O)c1cn(Cc2c(F)cccc2F)nn1` was 3%; that for `CCN(CC)CC(=O)Nc1c(C)cccc1C` was -2.46%.
On the same count and under the same terms, the value for `CSc1ccc(C(=O)c2[nH]c(=O)[nH]c2C)cc1` was -7.31%.
On the same count and under the same terms, for `CN(C)C(=O)Oc1ccc[n+](C)c1` the value was 0.772%.
With `CCCCNC(=O)NS(=O)(=O)c1ccc(C)cc1`, the “activity change, negative = inhibition” value is 6%.
On the same count and under the same terms, for `CC(C)(C)NCC(O)c1cc(O)cc(O)c1` (stereo not given) the value was 14.1%; for `COC(=O)[C@H]1[C@H]2C[C@@H]3c4[nH]c5cc(OC)ccc5c4CCN3C[C@H]2C[C@@H](OC(=O)c2cc(OC)c(OC)c(OC)c2)[C@@H]1OC`, 18.4%; for `CC(=O)[C@@]1(O)CC[C@H]2[C@@H]3CCC4=CC(=O)CC[C@]4(C)[C@H]3CC[C@@]21C`, 7.06%.
